ATG4B inhibitor = blocks human ATG4B protease cleavage of LC3 substrate | Q9Y4P1 | ATG4B cleavage of LC3-PLA2, NBD-HPC fluorescence, 1 h | inhibition, % at 8.33 µM | 340,000 tested, 0.51% active | AID 504462; in the data active = inhibition above about 40%
Target sequence (Q9Y4P1 whole entry, looked up): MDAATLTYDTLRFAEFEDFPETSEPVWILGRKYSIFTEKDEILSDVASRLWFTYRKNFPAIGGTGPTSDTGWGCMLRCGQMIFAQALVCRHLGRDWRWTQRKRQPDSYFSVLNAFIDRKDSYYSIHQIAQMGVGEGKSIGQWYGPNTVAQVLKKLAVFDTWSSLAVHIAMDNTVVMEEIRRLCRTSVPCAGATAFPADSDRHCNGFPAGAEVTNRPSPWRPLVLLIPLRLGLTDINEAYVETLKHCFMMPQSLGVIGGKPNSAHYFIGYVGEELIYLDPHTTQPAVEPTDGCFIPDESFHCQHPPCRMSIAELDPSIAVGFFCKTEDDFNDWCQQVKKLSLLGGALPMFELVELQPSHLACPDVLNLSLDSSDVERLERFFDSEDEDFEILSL
PREPL inhibitor = human PREPL enzyme inhibition. recombinant PREPL, fluorescence polarization activity-based probe. inhibition, % at 5.96 µM. 320,000 tested, 0.68% active. AID 2751
MEKK2wt PB1 HTS = raises or lowers MEK5 binding to wildtype human MEKK2 PB1 domain. Q9Y2U5. bead flow cytometry, Alexa488-MEK5 binding to MEKK2 WT; actives lie on both sides. binding response (% of control), % at 10 µM. 290,000 tested, 1.1% active; in the data active = binding response below about 67% or above about 130%
UBC13 inh = blocks human UBC13 polyubiquitin chain formation; TR-FRET; 330,000 tested, 0.47% active; AID 485273; P61088; inhibition, % at 20 µM; in the data active = inhibition above about 45%, passing the limit was not always enough
Target sequence (P61088 whole entry, looked up): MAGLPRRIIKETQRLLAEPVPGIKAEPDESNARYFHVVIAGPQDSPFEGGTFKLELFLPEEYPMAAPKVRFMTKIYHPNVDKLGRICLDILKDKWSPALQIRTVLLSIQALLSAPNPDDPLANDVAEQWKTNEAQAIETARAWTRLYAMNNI
MEKK2 mut-MEK5 = signal of MEK5 binding to mutant human MEKK2 PB1 domain; bead flow cytometry, Alexa488-MEK5 binding to MEKK2 mutant; percent response, % at 10 µM; 290,000 tested, 0.35% active; AID 1530; in the data active = percent response above about 24%, passing the limit was not always enough
MEKK3 PB1 HTS = modulators (inhibitors or enhancers) of MEK5 binding to human MEKK3 PB1 domain; Q99759; bead-based flow cytometry, Alexa488-MEK5 binding to MEKK3; actives lie on both sides; 0 = blocked by unlabeled MEK5, 100 = vehicle; binding response (% of control), % at 10 µM; 290,000 tested, 1.4% active; AID 1529;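 active = binding response more than 3 SD above or below the average of its plate-row segment, actives on both sides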;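 note: Alexa488 bead fluorescence after subtracting the streptavidin-only scavenger bead signal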
MEKK2wt confirm = raises or lowers MEK5 binding to wildtype human MEKK2, retest; shares compounds with MEKK3 PB1 HTS; bead flow cytometry, Alexa488-MEK5 binding to MEKK2 WT; actives lie on both sides; binding response (% of control), % at 10 µM; 5,900 tested, 2.4% active; AID 1892; in the data active = binding response below about 16% or above about 210%; inactive = in between
MEKK2mut confirm = signal of MEK5 binding to mutant human MEKK2, retest. shares compounds with MEKK3 PB1 HTS. bead flow cytometry, Alexa488-MEK5 binding to MEKK2 mutant. percent response, % at 10 µM. 5,900 tested, 2% active; in the data active = percent response mostly above about 71%, no sharp cut-off; inactive = mostly below about 38%;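 note: higher means compound restores mutant binding toward wildtype level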
MEKK3 confirm = MEKK3-MEK5 PB1 inhibition, single concentration confirmation. shares compounds with MEKK3 PB1 HTS. bead flow cytometry, Alexa488-MEK5 binding to MEKK3; stronger effect = lower value. binding response (% of control), % at 10 µM. 5,900 tested, 1.8% active. AID 1894;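 active = binding response below 72% of control, or above a set upper limit, though filed actives all read lower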
PREPL inh cf = human PREPL inhibition, confirmation; shares compounds with PREPL inhibitor; recombinant PREPL, fluorescence polarization activity probe; inhibition, % at 5.96 µM; 2,000 tested, 67% active; AID 2803
Numbers stand for hits; [ ] = dose if it differs, or a comment. Only some compounds are listed: those with a hit (about 3.1% of all), similar ones and a draw of the others. Cut-off read from the data, not from the text of the source, unless noted: active = inhibition above about 43%; inactive = the rest.

How did COc1cc(NCCCn2ccc(NC(=O)OCc3ccccc3)nc2=O)cc(OC)c1OC do in these assays?
ATG4B inhibitor: inactive

How did COc1ccccc1C(=O)COC(=O)c1ccc(Cl)nc1 do in these assays?
ATG4B inhibitor: inactive; PREPL inhibitor: inactive; UBC13 inh: inactive

How did CCOCCCNC(=O)C1CCN(C(=O)N(C)C)CC1 do in these assays?
ATG4B inhibitor: inactive; PREPL inhibitor: inactive; MEKK2wt PB1 HTS: inactive; UBC13 inh: inactive; MEKK2 mut-MEK5: inactive; MEKK3 PB1 HTS: inactive

Results for Cc1nn(-c2ccccc2)c(N)c1N=O ?
ATG4B inhibitor: inactive; PREPL inhibitor: inactive; MEKK2wt PB1 HTS: inactive; UBC13 inh: inactive; MEKK2 mut-MEK5: inactive; MEKK3 PB1 HTS: inactive

Results for COc1ccc(C2CC(=O)Oc3c(C(CCN4CCCC(C)C4)c4ccc(N(C)C)cc4)c(OC)cc(OC)c32)cc1 (stereo not given) ?
ATG4B inhibitor: inactive; PREPL inhibitor: 44; MEKK2wt PB1 HTS: 152; UBC13 inh: inactive; MEKK2 mut-MEK5: inactive; MEKK3 PB1 HTS: inactive; MEKK2wt confirm: inactive; MEKK2mut confirm: inactive; MEKK3 confirm: inactive; PREPL inh cf: 60

Results for Cc1ccccc1/C=N/Nc1nc2ccccc2[nH]1 ?
ATG4B inhibitor: inactive; PREPL inhibitor: inactive; MEKK2wt PB1 HTS: inactive; UBC13 inh: inactive; MEKK2 mut-MEK5: inactive; MEKK3 PB1 HTS: inactive

Results for COc1ccc(C2CC(=O)Oc3c(C(CCN4CCCCC4)c4ccc(N(C)C)cc4)c(OC)cc(OC)c32)cc1 (stereo not given) ?
ATG4B inhibitor: inactive; PREPL inhibitor: 47; MEKK2wt PB1 HTS: 156; UBC13 inh: inactive; MEKK2 mut-MEK5: inactive; MEKK3 PB1 HTS: inactive; MEKK2wt confirm: inactive; MEKK2mut confirm: inactive; MEKK3 confirm: inactive; PREPL inh cf: 51

How did C#CCOCCOCCOCCNc1nc(N2CCN(C(=O)[C@H](CCCCN)n3cc([C@@H](N)CO)nn3)CC2)nc(N2CCN(C(=O)[C@H](Cc3cc4ccccc4[nH]3)n3cc([C@@H](N)CC(C)C)nn3)CC2)n1 do in these assays?
PREPL inhibitor: 52; MEKK2wt PB1 HTS: 195; UBC13 inh: 100; MEKK2 mut-MEK5: 67; MEKK3 PB1 HTS: inactive; MEKK2wt confirm: inactive; MEKK2mut confirm: inactive; MEKK3 confirm: inactive; PREPL inh cf: 51

How did N#CCc1ccccc1C(=O)OCC(=O)N(Cc1ccccc1)Cc1ccccc1 do in these assays?
ATG4B inhibitor: inactive; PREPL inhibitor: inactive; UBC13 inh: inactive

How did Cc1ccc(C(=O)N2CCN(C)CC2)cc1[N+](=O)[O-] do in these assays?
ATG4B inhibitor: inactive; PREPL inhibitor: inactive; MEKK2wt PB1 HTS: inactive; UBC13 inh: inactive; MEKK2 mut-MEK5: inactive; MEKK3 PB1 HTS: inactive

How did Cn1ncc(Br)c1C(=O)N1CCN(C(=O)c2ccco2)CC1 do in these assays?
ATG4B inhibitor: inactive; PREPL inhibitor: inactive; MEKK2wt PB1 HTS: inactive; UBC13 inh: inactive; MEKK2 mut-MEK5: inactive; MEKK3 PB1 HTS: inactive

How did C#CCOCCOCCOCCNc1nc(N2CCN(C(=O)[C@H](CCC(=O)O)n3cc(C(N)Cc4ccc(O)cc4)nn3)CC2)nc(N2CCN(C(=O)[C@H](Cc3cc4ccccc4[nH]3)n3cc(C(N)CC(C)C)nn3)CC2)n1 (stereo not given in full) do in these assays?
PREPL inhibitor: 46; MEKK2wt PB1 HTS: 145; UBC13 inh: inactive; MEKK2 mut-MEK5: inactive; MEKK3 PB1 HTS: inactive; MEKK2wt confirm: inactive; MEKK2mut confirm: inactive; MEKK3 confirm: inactive; PREPL inh cf: inactive

How did COc1ccc(NC(=O)N2CCN(c3ccc([N+](=O)[O-])cc3)CC2)cc1 do in these assays?
ATG4B inhibitor: inactive; PREPL inhibitor: inactive; MEKK2wt PB1 HTS: inactive; UBC13 inh: inactive; MEKK2 mut-MEK5: inactive; MEKK3 PB1 HTS: inactive

Results for COc1ccc(NC(=O)N2CCN(c3ccc([N+](=O)[O-])cc3)CC2)cc1OC ?
ATG4B inhibitor: inactive; PREPL inhibitor: 46; MEKK2wt PB1 HTS: inactive; UBC13 inh: inactive; MEKK2 mut-MEK5: inactive; MEKK3 PB1 HTS: 45[inhibitor]; MEKK2wt confirm: inactive; MEKK2mut confirm: inactive; MEKK3 confirm: inactive; PREPL inh cf: 56

How did CCCn1c(SCC(=O)c2c[nH]c3ccccc23)nnc1-c1ccncc1 do in these assays?
ATG4B inhibitor: inactive; PREPL inhibitor: 44; MEKK2wt PB1 HTS: inactive; UBC13 inh: inactive; MEKK2 mut-MEK5: inactive; MEKK3 PB1 HTS: 71[inhibitor]; MEKK2wt confirm: inactive; MEKK2mut confirm: inactive; MEKK3 confirm: inactive; PREPL inh cf: inactive

How did Cc1cc(NC(=O)COC(=O)[C@H](Cc2ccccc2)NC(=O)c2ccco2)no1 do in these assays?
ATG4B inhibitor: inactive

How did COC(=O)CCC(=O)OC1(C)C(=O)C=C2C=C(C3CC3)N(CCc3c[nH]c4ccccc34)C=C2C1=O (stereo not given) do in these assays?
ATG4B inhibitor: inactive; PREPL inhibitor: 63; MEKK2wt PB1 HTS: 0.0[inhibitor]; UBC13 inh: inactive; MEKK2 mut-MEK5: inactive; MEKK3 PB1 HTS: 0.0[inhibitor]; MEKK2wt confirm: inactive; MEKK2mut confirm: inactive; MEKK3 confirm: inactive; PREPL inh cf: 52

How did N#Cc1nc(COc2ccc(-c3ccccc3)cc2)oc1NCCCN1CCOCC1 do in these assays?
ATG4B inhibitor: inactive; PREPL inhibitor: 45; MEKK2wt PB1 HTS: 140; UBC13 inh: inactive; MEKK2 mut-MEK5: inactive; MEKK3 PB1 HTS: inactive; MEKK2wt confirm: inactive; MEKK2mut confirm: inactive; MEKK3 confirm: inactive; PREPL inh cf: inactive

Screening results (PubChem)
